For three compounds, inhibition results are on record in ChEMBL document CHEMBL1961873, “Compounds: GSK PKIS; Assays: Nanosyn kinase panel” (2012).

For assay [1], the target named is High affinity nerve growth factor receptor (Homo sapiens) (UniProt P04629). The conditions noted are these: at 1 µM.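 Also: each value is the mean percent inhibition of TRKA.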
Assay [2] has as its target BDNF/NT-3 growth factors receptor (Homo sapiens) (UniProt Q16620). The settings on record: at 0.1 µM.
The target is the same in assay [3]. The settings on record: at 1 µM.
For assay [4], the target named is NT-3 growth factor receptor (Homo sapiens) (UniProt Q16288). The conditions noted are these: at 0.1 µM.
Assay [5] shares this target. The settings on record: at 1 µM.
Assay [6] has as its target T1, Tyrosine-protein kinase TXK (Homo sapiens) (UniProt P42681).
T1 sequence (whole entry): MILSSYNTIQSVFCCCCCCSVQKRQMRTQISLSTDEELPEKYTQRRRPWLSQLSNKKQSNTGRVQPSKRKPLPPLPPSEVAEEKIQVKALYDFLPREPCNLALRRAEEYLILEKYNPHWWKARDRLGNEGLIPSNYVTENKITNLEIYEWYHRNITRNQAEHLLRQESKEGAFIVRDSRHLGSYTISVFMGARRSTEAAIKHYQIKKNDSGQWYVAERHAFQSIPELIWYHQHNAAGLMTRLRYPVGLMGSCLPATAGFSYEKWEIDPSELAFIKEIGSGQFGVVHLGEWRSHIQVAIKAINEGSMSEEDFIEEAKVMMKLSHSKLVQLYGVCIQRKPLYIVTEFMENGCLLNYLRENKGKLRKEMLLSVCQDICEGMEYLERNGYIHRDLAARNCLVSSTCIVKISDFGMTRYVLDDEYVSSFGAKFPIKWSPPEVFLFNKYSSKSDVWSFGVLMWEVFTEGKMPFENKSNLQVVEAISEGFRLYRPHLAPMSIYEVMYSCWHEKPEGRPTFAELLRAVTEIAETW
The conditions noted are these: at 0.1 µM.

Assay [7] deals with T1, Tyrosine-protein kinase TXK (Homo sapiens). The settings on record: at 1 µM.
The target of assay [8] is Non-receptor tyrosine-protein kinase TYK2 (Homo sapiens) (UniProt P29597). The conditions noted are these: at 0.1 µM.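 Also: each value is a mean of the inhibition readings.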
Assay [9] addresses T2, Dual specificity protein kinase TTK (Homo sapiens) (UniProt P33981).
T2 sequence (whole entry): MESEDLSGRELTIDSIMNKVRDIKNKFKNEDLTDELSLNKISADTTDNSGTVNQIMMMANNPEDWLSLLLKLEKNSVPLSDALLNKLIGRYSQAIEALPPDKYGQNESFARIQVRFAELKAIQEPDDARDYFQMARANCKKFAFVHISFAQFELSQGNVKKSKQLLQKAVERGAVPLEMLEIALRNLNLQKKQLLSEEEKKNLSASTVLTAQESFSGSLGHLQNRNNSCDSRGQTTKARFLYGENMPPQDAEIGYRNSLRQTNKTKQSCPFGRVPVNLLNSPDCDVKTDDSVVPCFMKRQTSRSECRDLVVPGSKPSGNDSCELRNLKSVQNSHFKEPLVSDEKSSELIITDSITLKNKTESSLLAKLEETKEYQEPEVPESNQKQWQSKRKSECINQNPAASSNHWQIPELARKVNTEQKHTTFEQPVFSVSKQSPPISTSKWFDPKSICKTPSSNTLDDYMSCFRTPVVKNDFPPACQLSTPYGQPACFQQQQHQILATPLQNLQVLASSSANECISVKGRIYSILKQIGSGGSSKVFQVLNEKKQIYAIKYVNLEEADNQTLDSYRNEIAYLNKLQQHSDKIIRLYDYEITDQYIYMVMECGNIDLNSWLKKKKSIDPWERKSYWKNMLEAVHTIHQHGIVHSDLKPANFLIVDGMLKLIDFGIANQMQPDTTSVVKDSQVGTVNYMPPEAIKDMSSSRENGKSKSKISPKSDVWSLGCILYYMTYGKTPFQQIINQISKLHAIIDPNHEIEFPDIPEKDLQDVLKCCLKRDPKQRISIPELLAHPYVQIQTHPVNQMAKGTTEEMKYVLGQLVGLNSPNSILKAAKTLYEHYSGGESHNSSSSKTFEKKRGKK
The settings on record: at 1 µM.

The target of assay [10] is T3, Aurora kinase A (Homo sapiens) (UniProt O14965).
T3 sequence (whole entry): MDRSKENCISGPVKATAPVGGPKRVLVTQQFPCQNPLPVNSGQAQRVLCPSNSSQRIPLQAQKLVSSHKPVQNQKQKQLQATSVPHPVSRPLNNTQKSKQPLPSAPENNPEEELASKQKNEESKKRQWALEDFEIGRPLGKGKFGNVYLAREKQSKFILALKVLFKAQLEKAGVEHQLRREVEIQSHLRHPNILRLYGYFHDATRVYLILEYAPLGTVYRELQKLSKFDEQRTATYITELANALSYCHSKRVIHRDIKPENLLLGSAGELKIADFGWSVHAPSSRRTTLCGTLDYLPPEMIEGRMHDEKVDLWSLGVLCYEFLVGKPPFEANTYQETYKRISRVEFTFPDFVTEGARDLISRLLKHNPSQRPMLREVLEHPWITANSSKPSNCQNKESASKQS
The settings on record: at 0.1 µM.

The target in assay [11] is T3, Aurora kinase A (Homo sapiens). The settings on record: at 1 µM.
Assay [12] addresses Aurora kinase B (Homo sapiens) (UniProt Q96GD4). The settings on record: at 0.1 µM.
The target is the same in assay [13]. The settings on record: at 1 µM.
In assay [14] the target is T4, Aurora kinase C (Homo sapiens) (UniProt Q9UQB9).
T4 sequence (whole entry): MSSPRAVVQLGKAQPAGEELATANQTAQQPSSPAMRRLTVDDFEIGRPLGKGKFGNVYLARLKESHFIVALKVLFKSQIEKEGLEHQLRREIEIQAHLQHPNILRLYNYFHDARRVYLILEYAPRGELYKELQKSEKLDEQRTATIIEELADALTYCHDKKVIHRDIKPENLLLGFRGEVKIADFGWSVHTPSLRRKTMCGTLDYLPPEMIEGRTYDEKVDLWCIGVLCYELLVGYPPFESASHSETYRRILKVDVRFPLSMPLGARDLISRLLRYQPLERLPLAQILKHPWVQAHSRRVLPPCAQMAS
The conditions noted are these: at 0.1 µM.

Assay [15] addresses T4, Aurora kinase C (Homo sapiens). The conditions noted are these: at 1 µM.
Assay [16] addresses Serine/threonine-protein kinase 10 (Homo sapiens) (UniProt O94804). The settings on record: at 0.1 µM.
Assay [17] has the same target. The conditions noted are these: at 1 µM.
Assay [18] concerns the target T5, Mitogen-activated protein kinase kinase kinase kinase 2 (Homo sapiens) (UniProt Q12851).
T5 sequence (whole entry): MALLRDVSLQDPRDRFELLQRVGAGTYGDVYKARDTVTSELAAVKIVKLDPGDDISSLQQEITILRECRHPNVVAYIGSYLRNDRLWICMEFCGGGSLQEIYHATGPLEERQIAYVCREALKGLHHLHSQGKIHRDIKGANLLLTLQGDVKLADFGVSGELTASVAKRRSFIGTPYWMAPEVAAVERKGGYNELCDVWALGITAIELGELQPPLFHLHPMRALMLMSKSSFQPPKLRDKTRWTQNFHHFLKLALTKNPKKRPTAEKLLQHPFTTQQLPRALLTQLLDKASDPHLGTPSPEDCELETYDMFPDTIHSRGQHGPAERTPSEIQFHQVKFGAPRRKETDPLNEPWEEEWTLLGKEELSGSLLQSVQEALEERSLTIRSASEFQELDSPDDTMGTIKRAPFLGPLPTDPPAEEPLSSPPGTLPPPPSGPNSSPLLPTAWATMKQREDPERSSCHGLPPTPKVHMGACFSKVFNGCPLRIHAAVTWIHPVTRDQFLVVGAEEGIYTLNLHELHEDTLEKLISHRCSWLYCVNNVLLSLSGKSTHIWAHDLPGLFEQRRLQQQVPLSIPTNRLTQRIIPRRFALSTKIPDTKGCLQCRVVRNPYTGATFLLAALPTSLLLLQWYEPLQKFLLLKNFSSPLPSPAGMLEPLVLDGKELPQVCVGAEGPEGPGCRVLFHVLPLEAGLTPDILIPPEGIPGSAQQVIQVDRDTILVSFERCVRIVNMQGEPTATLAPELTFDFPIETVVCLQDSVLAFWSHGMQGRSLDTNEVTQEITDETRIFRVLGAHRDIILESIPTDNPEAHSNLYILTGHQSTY
The settings on record: at 0.1 µM.

For assay [19], the target named is T5, Mitogen-activated protein kinase kinase kinase kinase 2 (Homo sapiens). The settings on record: at 1 µM.
Assay [20] deals with Mitogen-activated protein kinase kinase kinase kinase 4 (Homo sapiens) (UniProt O95819). The settings on record: at 0.1 µM.

Sequence of Non-receptor tyrosine-protein kinase TYK2 (Homo sapiens) (P29597 whole entry): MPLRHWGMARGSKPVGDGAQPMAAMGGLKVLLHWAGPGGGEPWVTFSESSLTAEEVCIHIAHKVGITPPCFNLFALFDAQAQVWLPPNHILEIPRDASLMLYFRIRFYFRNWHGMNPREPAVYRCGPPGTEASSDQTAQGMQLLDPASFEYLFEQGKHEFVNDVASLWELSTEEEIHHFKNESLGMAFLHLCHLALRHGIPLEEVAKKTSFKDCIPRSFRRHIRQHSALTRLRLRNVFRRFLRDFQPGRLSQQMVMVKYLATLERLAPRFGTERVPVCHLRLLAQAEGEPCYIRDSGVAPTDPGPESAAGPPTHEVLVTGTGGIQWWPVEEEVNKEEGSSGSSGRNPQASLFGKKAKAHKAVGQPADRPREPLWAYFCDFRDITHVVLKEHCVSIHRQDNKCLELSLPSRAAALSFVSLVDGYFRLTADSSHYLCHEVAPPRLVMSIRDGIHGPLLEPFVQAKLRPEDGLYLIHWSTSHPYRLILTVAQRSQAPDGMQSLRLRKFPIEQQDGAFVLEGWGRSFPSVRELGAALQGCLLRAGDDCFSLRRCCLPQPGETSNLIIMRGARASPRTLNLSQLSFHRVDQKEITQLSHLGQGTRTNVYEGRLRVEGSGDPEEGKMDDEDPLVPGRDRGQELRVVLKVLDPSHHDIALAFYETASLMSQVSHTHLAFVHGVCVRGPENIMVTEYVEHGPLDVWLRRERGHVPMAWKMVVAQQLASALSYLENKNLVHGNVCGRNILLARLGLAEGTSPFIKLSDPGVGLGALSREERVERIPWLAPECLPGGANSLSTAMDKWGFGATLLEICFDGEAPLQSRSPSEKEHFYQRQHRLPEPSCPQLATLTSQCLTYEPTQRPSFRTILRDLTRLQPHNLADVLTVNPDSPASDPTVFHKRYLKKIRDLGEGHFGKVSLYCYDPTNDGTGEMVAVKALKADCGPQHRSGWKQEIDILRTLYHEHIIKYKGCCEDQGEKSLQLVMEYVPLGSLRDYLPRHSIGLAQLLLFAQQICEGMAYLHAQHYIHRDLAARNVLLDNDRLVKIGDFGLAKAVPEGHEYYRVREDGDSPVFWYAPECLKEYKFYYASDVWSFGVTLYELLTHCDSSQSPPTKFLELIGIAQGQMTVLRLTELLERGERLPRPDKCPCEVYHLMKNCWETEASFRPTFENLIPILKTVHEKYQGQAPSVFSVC
Sequence of Serine/threonine-protein kinase 10 (Homo sapiens) (O94804 whole entry, looked up): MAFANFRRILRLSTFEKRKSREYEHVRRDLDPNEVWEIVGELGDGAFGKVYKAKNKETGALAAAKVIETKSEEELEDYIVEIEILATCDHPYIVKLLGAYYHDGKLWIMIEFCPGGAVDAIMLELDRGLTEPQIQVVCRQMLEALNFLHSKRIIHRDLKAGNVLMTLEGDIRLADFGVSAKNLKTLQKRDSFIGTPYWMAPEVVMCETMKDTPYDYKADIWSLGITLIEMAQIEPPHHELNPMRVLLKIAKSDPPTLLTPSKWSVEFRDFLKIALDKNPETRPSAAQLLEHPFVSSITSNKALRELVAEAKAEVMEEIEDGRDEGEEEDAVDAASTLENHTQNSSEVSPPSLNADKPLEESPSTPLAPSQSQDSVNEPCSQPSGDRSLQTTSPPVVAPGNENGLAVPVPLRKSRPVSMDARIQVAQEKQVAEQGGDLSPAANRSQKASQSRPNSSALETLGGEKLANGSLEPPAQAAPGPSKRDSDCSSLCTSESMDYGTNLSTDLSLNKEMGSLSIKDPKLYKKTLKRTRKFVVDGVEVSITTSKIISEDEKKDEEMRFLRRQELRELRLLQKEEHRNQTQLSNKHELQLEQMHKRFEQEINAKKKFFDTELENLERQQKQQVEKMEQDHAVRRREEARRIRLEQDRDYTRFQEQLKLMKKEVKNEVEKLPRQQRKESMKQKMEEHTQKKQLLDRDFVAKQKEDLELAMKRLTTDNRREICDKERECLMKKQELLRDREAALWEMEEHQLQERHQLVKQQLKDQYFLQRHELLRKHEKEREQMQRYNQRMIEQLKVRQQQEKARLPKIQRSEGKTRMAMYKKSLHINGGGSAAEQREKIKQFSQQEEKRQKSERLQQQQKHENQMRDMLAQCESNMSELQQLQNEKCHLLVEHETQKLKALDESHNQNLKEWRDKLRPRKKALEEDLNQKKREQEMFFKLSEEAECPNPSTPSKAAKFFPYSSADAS
Sequence of BDNF/NT-3 growth factors receptor (Homo sapiens) (Q16620 32-822 limits assumed): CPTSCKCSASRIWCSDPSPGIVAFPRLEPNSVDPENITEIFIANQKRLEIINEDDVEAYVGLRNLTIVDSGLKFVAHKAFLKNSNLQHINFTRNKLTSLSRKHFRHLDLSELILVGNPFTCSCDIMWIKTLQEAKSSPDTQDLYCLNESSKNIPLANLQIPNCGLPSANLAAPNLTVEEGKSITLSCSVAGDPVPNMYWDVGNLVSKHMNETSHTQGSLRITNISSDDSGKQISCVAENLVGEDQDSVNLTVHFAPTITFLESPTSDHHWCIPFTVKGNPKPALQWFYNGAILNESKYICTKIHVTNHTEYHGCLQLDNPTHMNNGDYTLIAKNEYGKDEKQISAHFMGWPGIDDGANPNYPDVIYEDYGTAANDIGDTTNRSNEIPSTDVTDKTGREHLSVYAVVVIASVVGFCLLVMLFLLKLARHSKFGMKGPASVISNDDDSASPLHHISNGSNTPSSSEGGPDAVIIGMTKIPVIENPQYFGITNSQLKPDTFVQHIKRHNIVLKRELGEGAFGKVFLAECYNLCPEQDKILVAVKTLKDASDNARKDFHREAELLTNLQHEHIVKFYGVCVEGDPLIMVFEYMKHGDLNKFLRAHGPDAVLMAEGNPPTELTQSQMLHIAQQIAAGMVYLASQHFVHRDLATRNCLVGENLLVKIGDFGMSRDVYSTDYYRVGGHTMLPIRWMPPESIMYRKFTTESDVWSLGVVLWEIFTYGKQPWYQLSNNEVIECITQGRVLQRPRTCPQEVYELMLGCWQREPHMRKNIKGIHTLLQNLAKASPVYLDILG
Sequence of Aurora kinase B (Homo sapiens) (Q96GD4 whole entry): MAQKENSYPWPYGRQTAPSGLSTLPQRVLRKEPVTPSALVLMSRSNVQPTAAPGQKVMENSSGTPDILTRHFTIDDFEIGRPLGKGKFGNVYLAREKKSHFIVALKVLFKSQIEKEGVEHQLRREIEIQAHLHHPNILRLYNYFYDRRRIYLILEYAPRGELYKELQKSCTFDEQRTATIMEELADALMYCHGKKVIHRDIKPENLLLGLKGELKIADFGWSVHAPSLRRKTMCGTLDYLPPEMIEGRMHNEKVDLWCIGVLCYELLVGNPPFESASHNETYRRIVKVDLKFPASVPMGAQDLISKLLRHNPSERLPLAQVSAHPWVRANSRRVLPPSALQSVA
Sequence of NT-3 growth factor receptor (Homo sapiens) (Q16288 32-839 limits assumed): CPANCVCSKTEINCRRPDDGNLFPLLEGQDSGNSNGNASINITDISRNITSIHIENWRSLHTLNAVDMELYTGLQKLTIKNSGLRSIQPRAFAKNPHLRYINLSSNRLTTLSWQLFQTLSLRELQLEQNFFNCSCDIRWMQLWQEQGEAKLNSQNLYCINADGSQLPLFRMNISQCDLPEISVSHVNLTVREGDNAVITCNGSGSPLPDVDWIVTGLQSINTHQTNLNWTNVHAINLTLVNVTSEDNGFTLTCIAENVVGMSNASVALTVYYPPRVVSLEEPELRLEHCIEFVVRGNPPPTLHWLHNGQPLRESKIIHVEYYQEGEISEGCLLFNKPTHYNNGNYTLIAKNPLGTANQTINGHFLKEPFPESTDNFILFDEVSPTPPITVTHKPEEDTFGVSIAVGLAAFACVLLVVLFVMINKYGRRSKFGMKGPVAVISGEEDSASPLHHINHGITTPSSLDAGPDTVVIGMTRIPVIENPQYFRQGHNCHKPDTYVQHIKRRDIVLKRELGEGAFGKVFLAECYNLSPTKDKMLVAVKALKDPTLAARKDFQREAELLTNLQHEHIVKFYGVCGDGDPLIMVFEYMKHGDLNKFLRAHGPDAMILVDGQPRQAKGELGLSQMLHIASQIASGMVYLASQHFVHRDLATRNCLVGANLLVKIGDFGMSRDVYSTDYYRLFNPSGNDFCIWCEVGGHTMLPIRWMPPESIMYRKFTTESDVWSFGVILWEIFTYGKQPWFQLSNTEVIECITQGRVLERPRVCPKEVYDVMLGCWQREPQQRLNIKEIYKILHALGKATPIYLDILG
Sequence of High affinity nerve growth factor receptor (Homo sapiens) (P04629 33-796 limits assumed): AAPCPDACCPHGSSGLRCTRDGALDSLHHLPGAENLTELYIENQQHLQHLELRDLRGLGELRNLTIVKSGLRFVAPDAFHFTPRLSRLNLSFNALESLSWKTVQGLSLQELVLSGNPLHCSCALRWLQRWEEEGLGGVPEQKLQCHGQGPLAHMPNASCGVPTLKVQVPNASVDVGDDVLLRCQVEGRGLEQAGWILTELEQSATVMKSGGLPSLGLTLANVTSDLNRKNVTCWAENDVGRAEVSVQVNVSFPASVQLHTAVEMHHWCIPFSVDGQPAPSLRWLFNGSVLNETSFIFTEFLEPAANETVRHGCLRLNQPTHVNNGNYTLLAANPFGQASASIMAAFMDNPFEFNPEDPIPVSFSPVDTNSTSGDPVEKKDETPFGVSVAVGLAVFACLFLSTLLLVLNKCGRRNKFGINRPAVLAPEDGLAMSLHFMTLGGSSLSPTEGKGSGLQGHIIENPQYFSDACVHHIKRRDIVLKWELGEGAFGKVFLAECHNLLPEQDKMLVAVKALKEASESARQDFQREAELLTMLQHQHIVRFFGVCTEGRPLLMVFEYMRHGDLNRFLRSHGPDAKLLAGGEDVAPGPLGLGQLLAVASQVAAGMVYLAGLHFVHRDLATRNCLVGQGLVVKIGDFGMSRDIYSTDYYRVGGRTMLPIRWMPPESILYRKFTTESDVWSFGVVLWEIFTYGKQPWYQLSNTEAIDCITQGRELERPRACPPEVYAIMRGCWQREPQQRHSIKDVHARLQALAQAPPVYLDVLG

What is called inhibition is the drop in the measured response relative to a control, in per cent. Take `CN1CCC(n2cnc(-c3ccc(F)cc3)c2-c2ccnc(Nc3ccccc3)n2)CC1`: the inhibition turned out to be 1.74% in [1]; 0.31% in assay [2]; 1.95% in [3]; 1.52% in assay [4]; 3.75% in assay [5]; 3.25% in [6]. In addition, the inhibition came to 5.32% in assay [7]; 1.84% in assay [8]; 8.53% in assay [9]; 2.13% in assay [10]; 5.7% in [11]; 3.55% in [12]. Further, the inhibition was 3.9% in assay [13]; 0.71% in assay [14]; -2.98% in assay [15]; 2.62% in [16]; 8.59% in [17]; 1.51% in assay [18]. Besides, the results for the inhibition in [19] and in assay [20] were 10.3% and 4.88%, respectively.
For the compound `CCn1cc(-c2ccnc3[nH]ccc23)c(-c2cccc(NC(=O)Nc3ccc(OCc4ccccc4)cc3)c2)n1`, the inhibition in assay [1] was -2.6%; in [2], -2.42%; in assay [3], -0.53%; in [4], -0.62%; in [5], 8.83%; in [6], -1.03%. The inhibition came out at 1.79% in assay [7]; 0.94% in assay [8]; 3.41% in assay [9]; 2.05% in [10]; 7.41% in assay [11]; 2.62% in [12]. For the same compound, the inhibition was determined as 14.1% in assay [13]; 0.13% in [14]; 19.5% in [15]; 2.56% in assay [16]; 7.07% in assay [17]; 0.73% in [18]. For the same compound, the inhibition in [19] is 10.4%; in assay [20], 1.57%.
As to `COc1cc(N2CCN(C(C)C)CC2)ccc1Nc1nc(Nc2ccc(F)cc2C(N)=O)c2cc[nH]c2n1`, the inhibition in [1] was 4.26%; in assay [2], -0.6%; in assay [3], 3.09%; in assay [4] it was -0.87%; in [5], -0.43%; in assay [6], 8.7%. For the same compound, the inhibition in [7] was 5.7%; in [8], -1.63%; in assay [9] it was 85.6%; in [10], 2.91%; in assay [11] it was 4.58%; in assay [12] it was 2.99%. The inhibition in [13] turned out to be 2.23%; in [14] it was 0.8%; in [15] it was 2.67%; in assay [16] it was 3.31%; in [17] it was 11.8%; in assay [18], 4.5%. In addition, the values for the inhibition in [19] and in [20] were 31.1% and 18.1%, respectively.
